Drawing on the supplement of paper PMC7156485, this text covers cell number and H1.0 immunofluorescence intensity for 24 compounds.

Holding throughout (conditions): concentration: 10 µM; 24 h
Experiment [1] deals with HCC1569. The experiment can be described thus: cell number relative to DMSO (% of DMSO); higher = more cells (less growth inhibition / toxicity). Summed up:
(§1)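 Using 384-well plates with 800 cells per well in RPMI plus 10% FBS, HCC1569 and TDF cells were exposed to compounds at 10 µM, in triplicate, for 24 h at 37 °C. Imaging of six fields per well at ×10 followed H1.0 and DAPI staining. The reported quantity, H1.0 nuclear intensity or cell number, is a median of replicates given as percent of the plate control, and HCC1569 values were smoothed for positional effects.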

In experiment [2] the test system is TDF. The experiment is described as above. In short, it runs like this: as §1
Experiment [3] deals with TDF. Description: H1.0 immunofluorescence intensity relative to DMSO (% of DMSO); higher = stronger H1.0 induction, active = 120 or more. In short, it runs like this: as §1
For experiment [4], the system named is HCC1569. The experiment can be described thus: H1.0 immunofluorescence intensity relative to DMSO (% of DMSO); higher = stronger H1.0 induction, active = 140 or more. Summed up: as §1

± gives the standard deviation of the averaged measurements.
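For H1.0 immunofluorescence intensity relative to DMSO in this document: TDF is a line of transformed human dermal fibroblasts of mesenchymal origin.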
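For cell number relative to DMSO in this document: TDF denotes transformed human dermal fibroblasts of mesenchymal origin.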

`COc1ccc(Cl)cc1NC(=O)Nc1cc(C)nc2ccccc12` [IGF-1R Inhibitor II]: the results for the cell number in the experiment with HCC1569 [1] and in the experiment with TDF [2] were 103 and 97.7, respectively. Besides, the H1.0 immunofluorescence intensity was 98.8 (inactive) in the experiment with TDF [3] and 106 (inactive) in the experiment on HCC1569 [4].
The matching figures for `COC(=O)C(Cc1ccc(OCCn2c(=O)sc3cc(C(=O)c4ccccc4)ccc32)cc1)C(=O)OC`: 102, 91.8, 93.3 (inactive) and 105 (inactive).
The matching figures for `CCCCCC=CCC=CCCCCCCCC(=O)O` [Linoleic acid]: 102, 101, 105 (inactive) and 99.3 (inactive).
As for `Cc1cn(C2CC(N=[N+]=[N-])C(CO)O2)c(=O)[nH]c1=O` (stereo unspecified) [3'-Azido-3'-deoxythymidine], the cell number with HCC1569 [1] was determined as 104.8 ± 0.49; in the experiment with TDF [2], 101 ± 7.6. The figures for the H1.0 immunofluorescence intensity in the experiment on TDF [3] and in the experiment with HCC1569 [4] were 96.8 (inactive) and 97.8 (inactive), respectively.
As to `CN1C(CC(=O)c2ccccc2)CCCC1CC(O)c1ccccc1.Cl` (stereo unspecified), the cell number in the experiment with HCC1569 [1] is 102; in the experiment on TDF [2], 90.9. The figures for the H1.0 immunofluorescence intensity with TDF [3] and in the experiment with HCC1569 [4] were 102 (inactive) and 99.2 (inactive), respectively.
The matching figures for `CC(C)(C)NCC(O)c1ccc(O)c(CO)c1.CC(C)(C)NCC(O)c1ccc(O)c(CO)c1.O=S(=O)(O)O` (stereo unspecified) [Albuterol hemisulfate]: 99.8, 103, 92.5 (inactive) and 107 (inactive).
Turning to `Nc1ncnc2c1ncn2C1CCCC1` [9-cyclopentyladenine], the cell number was determined as 102 with HCC1569 [1] and 113 with TDF [2]. In addition, the H1.0 immunofluorescence intensity in the experiment on TDF [3] was 95.1 (inactive); in the experiment on HCC1569 [4] it was 84.6 (inactive).
With `O=C(O)C1CCNCC1` [Isonipecotic acid], the cell number in the experiment with HCC1569 [1] was 102; in the experiment with TDF [2], 104. The H1.0 immunofluorescence intensity with TDF [3] was 91.5 (inactive); in the experiment on HCC1569 [4] it was 91.2 (inactive).
Consider `NC(=O)c1ccc2nc(-c3ccc(Oc4ccc(Cl)cc4)cc3)[nH]c2c1` [Chk2 Inhibitor II], for which the cell number was 97.4 in the experiment on HCC1569 [1] and 100 in the experiment on TDF [2]. Besides, the H1.0 immunofluorescence intensity in the experiment with TDF [3] was 91.4 (inactive); in the experiment on HCC1569 [4], 132 (inactive).
For the compound `CCOc1ccc2c(c1)C(C)=CC(C)(C)N2` [Ethoxyquin], the cell number was found to be 100 in the experiment on HCC1569 [1] and 104 in the experiment on TDF [2]. Also, the H1.0 immunofluorescence intensity in the experiment with TDF [3] is 96.1 (inactive); in the experiment with HCC1569 [4], 98.9 (inactive).
With `S=c1ccss1` [1,2-Dithiole-3-thione], the cell number with HCC1569 [1] worked out at 101; with TDF [2] it was 103. Further, the H1.0 immunofluorescence intensity with TDF [3] is 89.6 (inactive); in the experiment with HCC1569 [4], 99.4 (inactive).
For `CCCCCCCC(=O)c1c(O)cc(O)cc1CC(=O)OCC` [ethyl (3,5-dihydroxy-2-octanoylphenyl)acetate], the results for the cell number in the experiment on HCC1569 [1] and in the experiment on TDF [2] were 104 and 106, respectively. Besides, the H1.0 immunofluorescence intensity in the experiment on TDF [3] was 96.7 (inactive); with HCC1569 [4], 121 (inactive).
The matching figures for `COc1cc2c(cc1OC)-c1[nH]nc(Nc3cccc(F)c3)c1C2` [PDGF Receptor Tyrosine Kinase Inhibitor IV]: 64.3, 8.88, 131 (active) and 160 (active).
Regarding `COC(=O)Nc1nc2ccc(Sc3ccccc3)cc2[nH]1` [Fenbendazole], the cell number was determined as 64 in the experiment with HCC1569 [1] and 95.7 with TDF [2]. Further, the H1.0 immunofluorescence intensity with TDF [3] was 99.2 (inactive); in the experiment with HCC1569 [4] it was 177 (active).
As to `NS(=O)(=O)c1cc2c(cc1Cl)NC=NS2(=O)=O` [Chlorothiazide], the cell number in the experiment on HCC1569 [1] and in the experiment on TDF [2] was 105 in each case. Besides, the H1.0 immunofluorescence intensity was 95.5 (inactive) in the experiment with TDF [3] and 94 (inactive) in the experiment on HCC1569 [4].
As to `O=C(O)c1cc(=O)c2ccccc2[nH]1` [Kynurenic acid], the cell number in the experiment with HCC1569 [1] came to 107; in the experiment on TDF [2], 106. In addition, the H1.0 immunofluorescence intensity in the experiment on TDF [3] was 91.3 (inactive); in the experiment on HCC1569 [4], 94.5 (inactive).
The matching figures for `O=C(O)CN(CCOCCOCCN(CC(=O)O)CC(=O)O)CC(=O)O`: 99.4, 105, 90.3 (inactive) and 88.9 (inactive).
The matching figures for `CCCN(CCC)CCc1cccc2c1CC(=O)N2.Cl` [Ropinirole hydrochloride]: 101, 95.8, 96.1 (inactive) and 101 (inactive).
The matching figures for `O=C(O)C1=CC(=C(c2ccc(O)c(C(=O)O)c2)c2ccc(O)c(C(=O)O)c2)C=CC1=O` [Aurintricarboxylic acid]: 102, 113, 89.4 (inactive) and 85.8 (inactive).
For the compound `CCN(CC)CCOC(=O)c1ccc(N)cc1.Cl` [Procaine hydrochloride], the cell number with HCC1569 [1] stood at 105; with TDF [2], 100. The H1.0 immunofluorescence intensity is 91.3 (inactive) with TDF [3] and 97.8 (inactive) in the experiment with HCC1569 [4].
Take `CC(C)N(CCC(=O)c1ccc2ccccc2c1)Cc1ccccc1.Cl`: the cell number in the experiment on HCC1569 [1] was 96.2; with TDF [2], 92.5. Besides, the H1.0 immunofluorescence intensity in the experiment on TDF [3] was 102 (inactive); with HCC1569 [4], 119 (inactive).
In the case of `CCCCCCCCc1ccc(CCC(N)(CO)CO)cc1.Cl`, the cell number with HCC1569 [1] was 13.6; in the experiment with TDF [2] it was 17.4. Also, the H1.0 immunofluorescence intensity is 210 (active) with TDF [3] and 173 (active) with HCC1569 [4].
The matching figures for `CCCc1nn(C)c2c(=O)nc(-c3cc(S(=O)(=O)N4CCN(C)CC4)ccc3OCC)[nH]c12` [Sildenafil]: 101, 94, 95.1 (inactive) and 103 (inactive).
Regarding `FC(F)(F)c1ccc(CNc2ccc(Cc3c[nH]c4ncccc34)cn2)cc1`, the cell number in the experiment with HCC1569 [1] turned out to be 75.5; in the experiment with TDF [2], 74.9. Also, the H1.0 immunofluorescence intensity with TDF [3] was 108 (inactive); in the experiment on HCC1569 [4], 139 (inactive).
